Molecules are shown by their SMILES. “And” between values parts separate entries of the source, which are not always exact repeats. Identical values can stand only once. The whole screen tested about 340,000 compounds, of which about 12,000 (3.5%) were called active. Not shown: some 18% with an inconclusive outcome. The list comes from a sample in which actives are over-represented; it also holds similar structures and randomly drawn compounds. The source holds several records for some structures; these can differ, active in one and inactive in another. A number with no mark means an inactive call. Calls follow the shape of the dose curve; as a rule, active = well fitted inhibition curve with a large enough effect; inconclusive = small, poorly fitted or top-dose-only effect, or another doubt; inactive = no such curve, though single readings can be large or run the other way.
% is scaled to controls: 0 for no effect and ±100 for the full control effect; potency is read from the fitted curve at half-maximal effect.

This experiment is described as follows: qHTS Assay for Inhibitors of Hepatitis C Virus (HCV). Particulars: Huh7.5.1 HCVcc-Cre infection, luciferase reporter, 44 h; series mostly up to 41.8 µM; activity change, negative = inhibition: at the top concentration. The method in brief:
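Seed cells (1,000/well) for 4 h; treat with compound and infect with HCVcc-Cre, moi about 0.5. Incubate 44 h, then detect luciferase activity.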
Background: Quantitative high-throughput screening tests each substance at several concentrations.
For `COc1ccccc1C(=O)NCCC(=O)NC1=NCCS1`, the “activity change, negative = inhibition” value is 5.53%.

As to `O=C(NCC(=O)N1CCCCCCC1)c1ccccc1Cl`, the “activity change, negative = inhibition” value is 12.8%.

With `CCCCn1c(N)c(N(CCC(C)C)C(=O)c2ccc(COc3ccccc3)o2)c(=O)[nH]c1=O`, the “activity change, negative = inhibition” value was -10.5%. Consider `Cc1nc(/N=C(\N)NC(=O)NC2CCCCC2)nc2ccccc12`, for which the Potency is 11.2 µM (active). Regarding `CCOc1cc(N2CCOCC2)c(OCC)cc1NC(=O)c1ccc(C)s1`, the Potency was 25.1 µM (active). As to `O=C(COC(=O)c1c2c(nc3ccccc13)/C(=C\c1cccs1)CCC2)Nc1ccccc1Cl`, the Potency is 4.47 µM (active) and 2.51 µM (active). As to `Cc1nn(CC(=O)N2CCCCC2)c(=O)c2nn(-c3ccccc3)c(C)c12`, the “activity change, negative = inhibition” value was 9.96%. Regarding `CSc1nnc(NC(=O)c2nc(S(=O)(=O)Cc3ccc(C)cc3)ncc2Cl)s1`, the Potency is 12.6 µM (active). As to `CCOC(=O)/C(=N\Nc1ccccc1[N+](=O)[O-])c1csc(Nc2ccccc2)n1`, the Potency is 5.01 µM (active). For `Cc1cc(C)n2nc(C(=O)OC(C)C(=O)c3cc(C)c(C)cc3C)nc2n1` (centres undefined), the “activity change, negative = inhibition” value is 3.37%. Same read-out and setting: the result for `COc1cc(NC(=S)NCc2ccco2)c(OC)cc1Cl` reads -10.1%. On to `Fc1ccc2[nH]c3c(N4CCSCC4)ncnc3c2c1`, for which the Potency is 6.31 µM (active). Consider `CCOC(=O)C1CCN(C(=O)CSc2cc(=O)n(C)c3ccccc23)CC1`, for which the “activity change, negative = inhibition” value is 9.61%.

As for `CCCC(=O)NC(C)C(c1cccs1)N1CCN(c2ccccc2)CC1` (centres undefined), the “activity change, negative = inhibition” value is -14.3%. Still for that read-out and setting: the result for `CCCCNC1(C#N)CCN(Cc2ccccc2)CC1` reads 12.6%; that for `COc1cccc(NC(=O)c2ccccc2SC)c1`, -1.29%. Still for that read-out and setting: the result for `O=C(COC(=O)c1cccc(Cl)c1)NC(=O)NCc1ccccc1` reads 9.11%.

Take `O=C(Nc1cc(Cl)ccc1N1CCOCC1)c1ccc(N2CCCC2=O)cc1`: the Potency is 35.5 µM (active). On the same count and under the same terms, the result for `Oc1c(C(c2ccccn2)N2CCOCC2)ccc2cccnc12` (centres undefined) reads 3.55 µM (active). `O=C(N=C1SC2CS(=O)(=O)CC2N1c1ccccc1)c1ccccc1` (centres undefined): the “activity change, negative = inhibition” value was 4.87%. Consider `Cc1ccc(OCCC(=O)Nc2ccc(S(=O)(=O)Nc3nccs3)cc2)cc1`, for which the “activity change, negative = inhibition” value is 8.18%. For `O=C(c1ccc(Cl)s1)N(Cc1nnc(-c2ccccc2Cl)o1)C1CC1`, the “activity change, negative = inhibition” value was 0%. Consider `CCOc1ncccc1C(=O)OCC(=O)N1c2ccccc2CC1C` (centres undefined), for which the “activity change, negative = inhibition” value was -0.457%. For `CCCn1c(=N)n(CC(=O)c2ccc(Cl)c(Cl)c2)c2ccccc21`, the Potency was 10 µM (active).

As to `CC1=C(C(=O)OC(C)(C)C)C(c2ccc(Br)cc2)NC(=O)N1CCCC(=O)O` (centres undefined), the “activity change, negative = inhibition” value is 24.6%.

On to `CC1(C)Cc2ccccc2/C(=C/C(=O)c2ccccc2)N1`, for which the Potency is 14.1 µM (active). As to `Cc1nn(-c2ccc(F)cc2)c(Cl)c1/C=C(/CCC(=O)O)c1nc2ccccc2s1`, the “activity change, negative = inhibition” value was 22.1%. Still for that read-out and setting: the result for `Cn1c(=O)[nH]c2c(c(C(=O)O)nn2C)c1=O` reads 7.31%; that for `O=C(O)c1cc(S(=O)(=O)Nc2ccc3cn[nH]c3c2)ccc1Br`, 7.46%.

In the case of `Cn1c(=O)c2c(nc(Br)n2CCSc2nc3ccccc3o2)n(C)c1=O`, the “activity change, negative = inhibition” value was -24%. Take `CC(=O)c1c(C)[nH]c(C(=O)OCC(=O)NCCC(C)C)c1C`: the Potency was 11.2 µM (active).

As for `CC(=O)c1ccc(NC(=O)CSc2nc3ccccc3c(=O)n2CCCN2CCOCC2)cc1`, the “activity change, negative = inhibition” value was -0.979%.

In the case of `C[C@@H]1CN([C@H](C)CO)C(=O)c2cc(NC(=O)NC3CCCCC3)ccc2O[C@H]1CN(C)S(C)(=O)=O`, the “activity change, negative = inhibition” value was 0.0101%. The same measure, in the same setting: the value for `CCOC(=O)C/C(C)=N\Nc1ccc([N+](=O)[O-])cc1[N+](=O)[O-]` was -10.9%. As for `COc1ccc(S(=O)(=O)N2CCOCC2)cc1NC(=O)CSc1nnc(NC2CC2)s1`, the “activity change, negative = inhibition” value was 6.7%.

Consider `CCOC(=O)C1(Cc2cccc(OC)c2)CCN(C(C)COC)CC1` (centres undefined), for which the “activity change, negative = inhibition” value is 10.8%. Still for that read-out and setting: the value for `Cc1cc(C(=O)N/N=C\C(Br)=C\c2ccccc2)c(C)o1` was -28.1%; that for `Cc1cc(C)c2nc(N3CCCC3)c(C#N)cc2c1` was -18%. The same measure, in the same setting: the value for `COCCn1cnnc1SCC(=O)Nc1cccc(S(=O)(=O)N2CCCCC2)c1` was -6.89%; that for `Nc1cc(N)nc(SCC(=O)Nc2cccc(S(=O)(=O)N3CCCCC3)c2)n1` was 0.0012%; that for `O=C(Nc1ccc2c(c1)C(=O)OC2)Nc1cccc2ccccc12` was 1.88%. Still for that read-out and setting: the result for `Cc1nn(C)cc1/C=N/NC(=O)c1sc2ccccc2c1Cl` reads -3.97%. With `CC(C)Cc1nnc(N)s1`, the “activity change, negative = inhibition” value is 35.4%.

As to `O=C(NNC(=O)c1ccc2ccccc2c1)c1ccc(Cl)cc1`, the “activity change, negative = inhibition” value was -4.02%. Still for that read-out and setting: the value for `O=C(Nc1ccc(F)c([N+](=O)[O-])c1)C1CCCO1` (centres undefined) was 0.692%. `CCNCCC(=O)N1c2ccccc2Sc2ccc(NC(=O)OCC)cc21`: the Potency is 12.6 µM (active). With `CN(C)[C@@H]1C(=O)C(C(N)=O)=C(O)[C@@]2(O)C(=O)C3=C(O)c4c(O)ccc(Cl)c4[C@@H](O)[C@H]3C[C@@H]12`, the Potency was 2.82 µM (active) and the activity change, negative = inhibition was 0.778% [at 8.37 µM].

Take `COc1cc(CC(=O)Nc2nc(-c3ccc(F)c(F)c3)cs2)cc(OC)c1OC`: the Potency was 10 µM (active). Regarding `CCOc1cc(NC(=S)NCc2ccco2)c(OCC)cc1NC(=O)c1ccco1`, the Potency was 2.82 µM (active). As for `COc1cccc(NC(=O)c2nn(C34CC5CC(CC(C5)C3)C4)cc2[N+](=O)[O-])c1`, the Potency is 31.6 µM (active).

With `CC(CN1CCCCC1)OC(=O)c1ccccc1Cl` (centres undefined), the “activity change, negative = inhibition” value is 5.79%. The same measure, in the same setting: the value for `Cc1cc(=O)n2nc(N3CCC(C(=O)Nc4c(F)c(F)c(F)c(F)c4F)CC3)sc2n1` was -8.41%; that for `O=C(CCCCCCCC(=O)N1CCCCC1)N1CCCCC1` was -4.7%; that for `CCCCCCC(=O)Nc1nc(C)c(-c2csc(Nc3cc(Cl)ccc3OC)n2)s1` was -20.7%. `O=C(C[C@@H]1C/C=C\CCC(=O)OC[C@@H]2CCCN2C1=O)NCCO`: the “activity change, negative = inhibition” value is 25.9%. Still for that read-out and setting: the value for `CN(CC(=O)NCc1ccc2c(c1)OCO2)CC(=O)Nc1ccc(F)c(F)c1F` was 7.62%; that for `Cc1ccc(S(=O)(=O)N2CCOCC2)cc1NC(=O)COC(=O)c1cnccn1` was 0.865%.

On to `CCCn1c(C(=O)c2ccccc2OC)nc2ccccc21`, for which the “activity change, negative = inhibition” value was -3.79%. Same read-out and setting: the value for `CCOC(=O)CSc1nnc(-c2cccc(Br)c2)o1` was 15.7%. Take `Cc1cc([N+](=O)[O-])ccc1NS(=O)(=O)c1ccccc1`: the “activity change, negative = inhibition” value was -10.6%. On to `Nc1ccc2c(c1)C(O)c1ccc(Cl)cc1-2` (centres undefined), for which the “activity change, negative = inhibition” value was -6.9%. Turning to `NC(=O)Cc1nc2scc(-c3ccc(Cl)cc3)c2c(=O)[nH]1`, the “activity change, negative = inhibition” value was 4.99%. In the case of `CC(C)(C)c1nnc2sc(SCC(O)=C(C#N)c3nc4ccccc4[nH]3)nn2c1=O`, the “activity change, negative = inhibition” value is -8.95%. Take `CCCCN1C(N)=NC[C@@H]1Cc1ccccc1`: the “activity change, negative = inhibition” value is 14%. In the case of `OCC1(CCc2ccccc2)CCN(Cc2ccc3nsnc3c2)CC1`, the “activity change, negative = inhibition” value was 6.6%. As to `CCCn1c2ccccc2c2cnn(CC(=O)NCCCN3CCCCC3CC)c(=O)c21` (centres undefined), the Potency was 11.2 µM (active). For the compound `Cc1ccc(C(=O)CN2C(=O)NC3(CCOc4ccccc43)C2=O)s1` (centres undefined), the “activity change, negative = inhibition” value is 7.99%. The same measure, in the same setting: the result for `COC1=CC(=O)OC(c2ccc(OC)cc2)C1` (centres undefined) reads 1.66%; that for `C=CCOC(=O)N1CCC2CC1c1cc(-c3ccc(OC)cc3)ccc12` (centres undefined), 2.52% [at 8.37 µM]. Still for that read-out and setting: the result for `COC(=O)CNc1nc(Cl)nc(N2CCC(C)CC2)n1` reads 7.19%. With `COc1ccccc1NC1=NC2(CCCC2)N=C(N)N1`, the “activity change, negative = inhibition” value was 8.21%. The same measure, in the same setting: the result for `Cc1cc(NC(=O)COC(=O)/C=C/c2ccc(C)o2)no1` reads 0.593%. Same read-out and setting: the value for `OCCCNc1nc(-c2ccccc2)c2cc(Cl)ccc2n1` was -24.5%; that for `CSc1ncc(Sc2ccccc2)c(C(=O)O)n1` was 0.988%; that for `COc1ccc(-c2nnc(-c3ccc4ccccc4c3)o2)cc1` was 7.69%.

For the compound `O=c1ccc2c(-c3ccccc3S(=O)(=O)O)c3ccc(O)c(O)c3oc-2c1O`, the “activity change, negative = inhibition” value was -10.9%.

Consider `CCOC(=O)C1CCCN(C(=O)/C=C/c2ccc(OC)cc2)C1` (centres undefined), for which the “activity change, negative = inhibition” value was 5%. The same measure, in the same setting: the result for `COc1nc(NC2CCCCC2)nc(N2CCCCCC2)n1` reads -16.6%. On the same count and under the same terms, the value for `Cn1nnnc1SCC(=O)Nc1cccc(S(=O)(=O)N2CCCCC2)c1` was 8.59%; that for `Cc1cccc(C)c1NC(=O)COC(=O)c1c(C)nn(-c2ccccc2)c1C` was -29.5%.

On to `Cc1cccc2sc(N(CCCN(C)C)C(=O)CCS(=O)(=O)c3ccccc3)nc12`, for which the “activity change, negative = inhibition” value was 7.99%. On to `O=C(COC(=O)CCCN1C(=O)c2cccc3cccc(c23)C1=O)NC1CCS(=O)(=O)C1` (centres undefined), for which the Potency result was “inactive”.

For the compound `Cc1ccnc(SCCn2c(Br)nc3c2c(=O)[nH]c(=O)n3C)n1`, the “activity change, negative = inhibition” value is -9.01%. With `COc1ccc(-c2nc3c(s2)CCc2onc(-c4ccc(Br)cc4)c2-3)cc1`, the “activity change, negative = inhibition” value is 6.47%. The same measure, in the same setting: the value for `COc1cc(/C=N\Nc2nc(-c3cccs3)c(NC(C)=O)s2)ccc1O` was 7.87%; that for `C=CCOc1cccc(C2C(C(=O)c3ccc(C)o3)=C(O)C(=O)N2CCCn2ccnc2)c1` (centres undefined) was 12.5%. Take `CC(=O)Nc1ccc(Nc2c3ccccc3nc3ccccc23)cc1`: the Potency was 7.08 µM (active). Turning to `COc1ccccc1N1CCN(C(=O)c2ccc(S(=O)(=O)N3CCCCC3)cc2)CC1`, the “activity change, negative = inhibition” value is 0.986%. Take `COc1ccccc1/C=C/C(=O)OCC(=O)NC1CCCCCC1`: the “activity change, negative = inhibition” value was -4.31%. Still for that read-out and setting: the result for `CCCCCCCCCCOC(=O)Cn1c(COc2cccc(OC)c2)[n+](C)c2ccccc21` reads -14.4%. On the same count and under the same terms, the value for `Cc1c(C(=O)Nc2ccccn2)oc2ccc(Br)cc12` was -2.03%. The same measure, in the same setting: the result for `CC(C)Cc1nnc(NC(=O)CCNC(=O)c2ccccc2Cl)s1` reads 7.34%. For `CC(C)Cn1c(SCC(=O)Nc2ccc(Cl)cc2F)nc(O)cc1=O`, the “activity change, negative = inhibition” value is 30.9%. In the case of `CCOc1cc(/C=C(\C#N)c2nc(-c3cccs3)c(NC(C)=O)s2)ccc1O`, the Potency is 0.891 µM (active). As for `CCCOC(=O)c1[nH]c2c(c1C)C(=O)CC(c1cc(OC)c(OC)c(OC)c1)C2` (centres undefined), the Potency was 4.47 µM (active).

Regarding `COc1cc2c(-c3ccc4c(c3)OCO4)c(-c3ccsc3)oc(=O)c2cc1OC`, the activity change, negative = inhibition was -6.43% [at 8.37 µM]. On the same count and under the same terms, the value for `O=C(CNC(=O)c1ccco1)NNC(=O)c1ccc(Br)cc1` was 20.7%; that for `COc1ccc(CNC(=O)C(C)n2nc(C)c3c(C)n(-c4ccccc4)nc3c2=O)c(OC)c1` (centres undefined) was -27.5%.
